Screening data deposited in PubChem BioAssay by National Center for Advancing Translational Sciences (NCATS).
In the library only some 22% were active in any assay of this set; here they are far more common.
Pf growth 96h: P. falciparum growth inhibition at 96 hour, primary screen for plastid delayed-death inhibitors | P. falciparum luciferase reporter growth, 96 h | 320,000 compounds, 6.9% hits | Potency, µM (doses to about 28.7 µM), hits mostly inhibitors | AID 504834
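Delayed-death screen, second-generation endpoint: infected erythrocytes, 2% hematocrit, 0.05% parasitemia final; 96 hours at 37 C, 5% CO2; luciferase detection reagent; luminescence decrease equals reduced growth.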
LmPK inh: inhibitors of Leishmania mexicana pyruvate kinase; Q27686; purified LmPK, Kinase-Glo ATP luminescence, 1 h; Potency, µM (highest dose often 57.5 µM), usual class: inhibitors; 290,000 compounds, 0.37% hits; AID 1721
Target sequence (Q27686 whole entry, looked up): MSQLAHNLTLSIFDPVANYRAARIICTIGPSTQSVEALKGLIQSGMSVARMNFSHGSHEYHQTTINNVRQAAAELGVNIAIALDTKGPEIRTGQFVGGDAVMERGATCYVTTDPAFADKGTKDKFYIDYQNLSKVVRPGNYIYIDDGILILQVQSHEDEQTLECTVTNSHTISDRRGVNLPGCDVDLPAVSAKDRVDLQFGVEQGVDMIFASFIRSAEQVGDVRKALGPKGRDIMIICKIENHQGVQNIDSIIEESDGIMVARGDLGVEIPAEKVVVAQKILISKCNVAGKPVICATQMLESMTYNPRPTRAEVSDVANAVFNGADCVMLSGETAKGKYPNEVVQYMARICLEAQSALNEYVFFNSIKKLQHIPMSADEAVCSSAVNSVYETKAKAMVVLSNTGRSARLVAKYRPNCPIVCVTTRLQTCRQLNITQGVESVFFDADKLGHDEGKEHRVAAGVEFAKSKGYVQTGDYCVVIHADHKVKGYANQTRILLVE
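Purified LmPK (0.1 nM) with 0.5 mM PEP and 0.1 mM ADP in imidazole buffer pH 7.2 with MgCl2/KCl, 1 h at room temperature. ATP formed was read by luciferase luminescence and normalized to no-enzyme and uninhibited controls.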
CHX counter: counter-screen for Shiga toxin inhibitors: cycloheximide protein synthesis inhibition | cell reporter, cycloheximide protein synthesis inhibition counterscreen | 300,000 compounds, 12% hits | AID 2314 | max response, %; in the data active = max response mostly above about 13%, no sharp cut-off; inactive = mostly below about 14%; note: read at 38.3 µM for the half of the compounds with a filed dose
Pf growth 48h: inhibits P. falciparum growth in the first generation, 48 h; AID 504832; P. falciparum luciferase growth in erythrocytes, 48 h; Potency, µM (doses to about 28.7 µM), most hits filed as inhibitors; 310,000 compounds, 5.9% hits
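Read-out is firefly luciferase luminescence from an integrated reporter in P. falciparum, so falling signal marks reduced parasite growth. Infected erythrocytes were at 2% hematocrit and 0.1% parasitemia (final) in Albumax-supplemented RPMI 1640.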
Shiga toxin inh: Shiga toxin inhibition | Vero cells, Shiga toxin protein synthesis inhibition reporter | inhibition, % at 38.7 µM | 290,000 compounds, 9.2% hits | AID 2315; in the data active = inhibition mostly above about 28%, no sharp cut-off; inactive = mostly below about 43%
Each line names hits and unclear results; the compound was inactive in the other large screens. Unless noted, calls come from the whole dose curve; as a rule, active = well fitted inhibition curve with a large enough effect; inconclusive = small, poorly fitted or top-dose-only effect, or another doubt; inactive = no such curve, though single readings can be large or run the other way.

O=C(N/N=C/c1ccccn1)c1cccc([N+](=O)[O-])c1	CHX counter 8.8, Pf growth 48h inconclusive, Shiga toxin inh 54.9
CCC(Sc1nc2n[nH]c(C)c2c(=N)n1-c1cccc(Cl)c1)C(=O)NCCOC (configuration not stated)	Pf growth 48h inconclusive
CC1(C)Cc2c(cnn2-c2ccc(F)cc2)C(NC(=O)C(C)(C)O)C1 (configuration not stated)	Pf growth 48h inconclusive
CCCc1c(C(=O)N/N=C/c2ccncc2)nnn1-c1nonc1N	none
Cc1sc2ncn(CC(=O)N3CCN(c4ccccn4)CC3)c(=O)c2c1S(=O)(=O)N1CCC(C)CC1	none
Cc1c(N=Cc2cccs2)c(=O)n(-c2ccccc2)n1C	none (no result: Pf growth 48h)
COc1ccc(O)c(C(=O)CC(=O)c2ccc(F)cc2)c1	CHX counter 20.4 (no result: Pf growth 48h)
Cc1ccc(C(=O)c2ccc(O)cc2)cc1C	CHX counter 17.6
COc1ccc(C(=O)C2CCN(CC(=O)Nc3ccc(C)cc3)CC2)cc1	none
N#Cc1ccccc1NC(=O)Nc1cccc(Cl)c1	none
O=C(c1ccccc1)N1CCC(CC2CC(c3cccc(Br)c3)=NO2)(C(=O)NCC2CCCCC2)CC1 (configuration not stated)	Pf growth 96h 5.2µM, Pf growth 48h inconclusive
Cc1cc(=O)n2nc(N3CCCC(C(=O)N4CCOCC4)C3)sc2n1 (configuration not stated)	Pf growth 96h 11.7µM
O=C(NC1CCCCCC1)c1c(O)nc2sccn2c1=O	Pf growth 96h 4.7µM, Pf growth 48h 6.6µM (no result: LmPK inh, CHX counter, Shiga toxin inh)
CC(C)(C)NC(=S)N/N=C/c1c(Cl)cccc1Cl	Pf growth 96h 2.94µM, Pf growth 48h 3.7µM
CCOC(=O)c1ccc(N2C(=O)c3n[nH]c(C)c3C2c2ccc(OC)cc2)cc1 (configuration not stated)	Pf growth 96h inconclusive, Pf growth 48h inconclusive
COc1ccc(-c2ccc(NCCN3CCOCC3)nn2)cc1OC	none
Cc1ccc(NC(=O)Cc2ccc3c(c2)OCCO3)cc1S(=O)(=O)N1CCCCC1	Pf growth 96h 5.2µM
O=C(c1ccco1)N(Cc1ccco1)c1ccc(O)cc1	Pf growth 96h 9.28µM, Pf growth 48h inconclusive
CCSc1ncc(/C=N/Nc2ccc([N+](=O)[O-])cc2)n1C	Pf growth 96h inconclusive, CHX counter 25, Shiga toxin inh 55
Cc1ccc(N/C(N)=N/c2nc(C)cc(C)n2)cc1	Pf growth 48h inconclusive
CC1Cc2nc(SCC(N)=O)n(Cc3ccccc3)c(=O)c2S1 (configuration not stated)	Pf growth 96h inconclusive, Pf growth 48h inconclusive
COc1ccccc1CCNC(C)CCc1ccc(O)cc1 (configuration not stated)	none
Cc1ccc(-c2nc(NCCCO)c3ccccc3n2)cc1	none
Cc1noc(C)c1-c1nc(CS(=O)(=O)c2ccc(Cl)cc2)no1	none
CN(C)C(=O)c1ccc(COc2ccccc2Br)o1	Pf growth 96h inconclusive, CHX counter 43, Shiga toxin inh 86
CC1CCN(CCOc2ccc(OCc3ccccc3)cc2)CC1	CHX counter 39.1, Shiga toxin inh 54.0
Cc1ccc(S(=O)(=O)CCC(=O)OCC(=O)Nc2ccc(N3CCOCC3)cc2)cc1	none (no result: LmPK inh, CHX counter, Shiga toxin inh)
Cc1ccc(S(=O)(=O)CCNC(=O)Cc2ccccc2)cc1	none
Cc1cc(S(=O)(=O)N2CCN(c3ccccc3F)CC2)ccc1-n1cnnn1	Pf growth 96h 11.7µM
O=C(NCCSc1ccccc1)c1ccccc1Cl	CHX counter 63.7, Shiga toxin inh 97.0
COc1ccc(/C(N)=N/OC(=O)CCCc2ccccc2)cc1OC	CHX counter 27
CN(C(=O)COC(=O)/C=C/c1ccc(C(F)(F)F)cc1)C1CCS(=O)(=O)C1 (configuration not stated)	none
COc1ccc2nc(NC(=O)c3ccccc3C(=O)O)sc2c1	none
COc1n[nH]c(C(=O)NCc2ccccc2)c1[N+](=O)[O-]	none
Cc1ccccc1CNC(=O)CCn1nc(C)c2c(C)n(-c3ccccc3)nc2c1=O	none
Oc1ccc(Cl)cc1-c1cc(-c2ccccc2Cl)[nH]n1	CHX counter 23, Pf growth 48h 9.3µM, Shiga toxin inh 52
COc1ccc(OC)c(S(=O)(=O)NC(N)=NCCc2ccccc2OC)c1	none
O=C(Cc1cccc2ccccc12)Nc1ccccc1C(=O)O	none (no result: Pf growth 48h)
COc1ccccc1N1CCN(C(=O)c2ccc(N3CCCCS3(=O)=O)cc2)CC1	none
O=S(=O)(O)CCCS(=O)(=O)O	none (no result: LmPK inh, CHX counter, Shiga toxin inh)
COc1ccc2cc3cc(C(=O)NCCCN4CCOCC4)oc3nc2c1	Pf growth 96h 1.2µM, Pf growth 48h inconclusive
CCOc1ccccc1-c1noc(CCC(=O)NC2CCCCC2)n1	Pf growth 96h inconclusive
O=C(NCCc1cccc(Cl)c1)c1cccnc1	CHX counter 57, Shiga toxin inh 142
O=C(c1ccccc1)c1ccc2n1CC[C@H]2C(=O)O	none (no result: LmPK inh, CHX counter, Shiga toxin inh)
COc1ccc(CCNc2nc(=O)[nH]nc2C)cc1OC	none
C=CCn1c(Cc2c[nH]c3ccccc23)n[nH]c1=S	CHX counter 12.3, Pf growth 48h 13.1µM
ClCc1nnc(-c2ccccc2)o1	Pf growth 48h 2.9µM
O=C(CSC1CCCCC1)Nc1ccccc1Br	CHX counter 12.6, Shiga toxin inh 90.1
Cc1[nH]n(C(N)=S)c(=O)c1N=Nc1ccc(Br)cc1	CHX counter 27.1, Shiga toxin inh 42.4
Cc1ccc(/C=C(\C#N)C(=O)NCc2ccco2)o1	CHX counter 43, Shiga toxin inh 66
COc1ccc2cc(C(=O)/C=C/c3cc(OC)c(O)c(OC)c3)ccc2c1	Pf growth 96h inconclusive, Pf growth 48h inconclusive
COc1ccc(C(C(=O)NC(C)(C)C)N(C(=O)CCC(=O)Nc2cc(C)on2)c2ccc(C)c(C)c2)cc1 (configuration not stated)	Pf growth 48h inconclusive
CCOc1ccc(N(CC(=O)N2CCN(c3ccc(F)cc3)CC2)S(=O)(=O)c2c(C)noc2C)cc1	Pf growth 96h inconclusive, Pf growth 48h 10µM
Cc1nc2ccc(NC(=O)c3cccs3)cc2c(=O)n1Cc1ccc(Cl)cc1	Pf growth 96h 3.29µM, Pf growth 48h inconclusive
CCOc1ccc2nc(SCC(=O)N(CCOC)c3c(N)n(Cc4ccccc4)c(=O)[nH]c3=O)[nH]c2c1	Pf growth 48h inconclusive (no result: LmPK inh, CHX counter, Shiga toxin inh)
C/C=C/C(=O)[C@@H](C)[C@@H](/C=C/C[Si](C)(C)C)C(C)C	none (no result: Pf growth 96h, LmPK inh, Pf growth 48h)
COc1cccc(-c2nnc(-c3ccc(C(F)(F)F)cc3)o2)c1	CHX counter 27, Shiga toxin inh 49
CC1CCc2c(nc3sc4c(c3c2N)CCCC4)C1 (configuration not stated)	Pf growth 96h inconclusive, CHX counter 37, Shiga toxin inh active
Cc1ccccc1NC(=S)Nc1cccc2cnccc12	Pf growth 96h 9.28µM, CHX counter 23.8, Pf growth 48h 5.22µM, Shiga toxin inh 53.8
